{
  "source": "PubChem BioAssay AID504444",
  "about": "(National Center for Advancing Translational Sciences (NCATS), 2011)",
  "note": "Hit rate of the full screen: of about 360,000 compounds, about 7,500 (2.1%) were called active. Inconclusive results (about 20%) are left out. Calls come from the whole dose curve; as a rule, active = well fitted inhibition curve with a large enough effect; inconclusive = small, poorly fitted or top-dose-only effect, or effect the other way; inactive = flat fitted curve, though single readings scatter. The entries come from a sample that favours actives as a whole. A call without a number means that no potency is given here. Potency is the fitted concentration of half-maximal effect.",
  "data": [
    {"test": "Nrf2 qHTS screen for inhibitors; note: nearly all actives have a fitted effect of over 60% in size", "conditions": "A549 ARE-Fluc reporter, luciferase luminescence, 18-24 h; series mostly up to 46 µM", "outline": "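Concentration-response testing used A549 ARE_Fluc cells at 5000 cells/well. Following an 18-24 h compound incubation, viability was read by fluorescence (Ex 405/Em 525) and luciferase output by luminescence.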", "values": [
      {"smiles": "O=C(Nc1ccn(CCCNCc2ccc3[nH]ccc3c2)c(=O)n1)OCc1ccccc1", "Potency": "inactive"},
      {"smiles": "CC(=O)c1ccc(NC(=O)CCc2nc(-c3ccc(C)cc3)no2)cc1", "Potency": "inactive"},
      {"smiles": "CCOC(=O)C1=C(CN2CCc3ccccc32)NC(=O)NC1c1ccc(Cl)cc1", "note": "(stereo not drawn)", "Potency": "16.4 µM (active)"},
      {"smiles": "O=C(Nc1ccncc1)Nc1ccc(F)cc1", "Potency": "inactive"},
      {"smiles": "Cc1ccccc1C(=O)O", "Potency": "inactive"},
      {"smiles": "COC(=O)[C@]1(Cc2ccccc2)N[C@H](CN(C)S(=O)(=O)c2ccc(OC(F)(F)F)cc2)[C@@H]2C(=O)N(Cc3ccccc3)C(=O)[C@@H]21", "Potency": "inactive"},
      {"smiles": "NC(=O)c1ccc(NC(=O)COC(=O)c2c3c(nc4ccccc24)/C(=C\\c2ccc4c(c2)OCO4)CCC3)cc1", "Potency": "14.6 µM (active)"},
      {"smiles": "CCC(C(=O)Nc1cc(OC)ccc1OC)n1c(=O)c(C(F)(F)F)nc2ccccc21", "note": "(stereo not drawn)", "Potency": "inactive"},
      {"smiles": "C=CCC1(CC=C)CCCN1C(=O)c1cc(COc2ccc(-n3cncn3)cc2)on1", "Potency": "8.2 µM (active)"},
      {"smiles": "O=C(/C=C/c1ccccc1)N/C(=C/c1ccccc1)C(=O)Nc1ccccc1O", "Potency": "inactive"},
      {"smiles": "COc1cc(OC)cc(C(=O)Nc2c(C(=O)Nc3ccc(F)cc3)oc3ccccc23)c1", "Potency": "inactive"},
      {"smiles": "C#CCOCCOCCOCCNc1nc(N2CCN(C(=O)[C@H](CO)n3cc([C@@H](N)C(C)C)nn3)CC2)nc(N2CCN(C(=O)[C@H](CCC(=O)O)n3cc([C@@H](N)[C@H](C)CC)nn3)CC2)n1", "Potency": "inactive"},
      {"smiles": "CCCn1c(NCc2ccc(N(CC)CC)cc2)nc2ccccc21", "Potency": "inactive"},
      {"smiles": "CCOc1ccc(C(=O)c2cn(Cc3ccccc3OC)c3ccc(F)cc3c2=O)cc1", "Potency": "inactive"},
      {"smiles": "CC(C)N(C(=O)COC(=O)c1ccccc1C(=O)N1CCN(c2ccc(F)cc2)CC1)C(C)C", "Potency": "inactive"},
      {"smiles": "O=C(O)c1ccccc1/C=N/Nc1ccc(S(=O)(=O)Nc2ccc(Cl)cc2)cc1[N+](=O)[O-]", "Potency": "inactive"},
      {"smiles": "Cc1ccccc1NC(=O)c1ccccc1NS(=O)(=O)c1cccc2cccnc12", "Potency": "inactive"},
      {"smiles": "O=C(Nc1ccn(Cc2ccccc2F)n1)c1ccc(COc2ccc(Cl)cc2Cl)o1", "Potency": "25.9 µM (active)"},
      {"smiles": "CC(=O)N1c2ccc(S(=O)(=O)N3CCC(C(=O)NCc4ccc(F)cc4)CC3)cc2CC1C", "note": "(stereo not drawn)", "Potency": "inactive"},
      {"smiles": "CC(C)(C)NC(=O)NC(=O)COC(=O)Cc1c(F)cccc1Cl", "Potency": "inactive"},
      {"smiles": "Cc1ccccc1N1CC(C(=O)Nc2ccc(S(=O)(=O)N3CCCC3)cc2)CC1=O", "note": "(stereo not drawn)", "Potency": "inactive"},
      {"smiles": "COc1ccc(N2C(=O)CS(=O)(=O)C23C(=O)N(Cc2ccc(C)cc2)c2ccccc23)cc1Cl", "note": "(stereo not drawn)", "Potency": "inactive"},
      {"smiles": "O=C(Nc1ccccc1)Oc1cccc2cccnc12", "Potency": "inactive"},
      {"smiles": "COc1cccc(Cn2c(SCc3ccc(C(=O)N4CCC(C)CC4)cc3)nc3ccncc32)c1", "Potency": "20.6 µM (active)"},
      {"smiles": "Cc1cc2c(s1)c1cnn(Cc3cc(F)c(Cl)cc3Cl)c(=O)c1n2C", "Potency": "inactive"},
      {"smiles": "CC1CC(C)CN(c2oc(-c3ccc(OCc4ccc(Cl)cc4)cc3)nc2C#N)C1", "note": "(stereo not drawn)", "Potency": "inactive"},
      {"smiles": "CCN(CC)CCNC(=O)Cn1ncc2c3ccccc3n(Cc3ccccc3C)c2c1=O", "Potency": "inactive"},
      {"smiles": "CC(C)(c1ccccc1)c1ccc(OCCN)cc1", "Potency": "inactive"},
      {"smiles": "CNC(=O)N1c2ccccc2C=Cc2ccccc21", "Potency": "inactive"},
      {"smiles": "O=[N+]([O-])c1ccccc1/C=C/CN1CCCC(CO)C1", "note": "(stereo not drawn)", "Potency": "inactive"},
      {"smiles": "Cc1cccc(NC(=O)c2nnn(CC(=O)Nc3ccc(C(C)C)cc3)c2N)c1C", "Potency": "inactive"},
      {"smiles": "Cc1ccc(C)c(N2CCN(C(=O)Cn3ncn4cccc4c3=O)CC2)c1", "Potency": "23.1 µM (active)"},
      {"smiles": "CCCN1CN=C(NS(=O)(=O)c2ccc(NC(C)=O)cc2)NC1", "Potency": "inactive"},
      {"smiles": "O=C(Nc1c(C(=O)N2CCN(c3ccc(F)cc3)CC2)oc2ccccc12)c1ccco1", "Potency": "inactive"},
      {"smiles": "Cc1cc2c(cc1C)C(c1cccc(OC(C)C)c1)CC(=O)N2", "note": "(stereo not drawn)", "Potency": "16.4 µM (active)"},
      {"smiles": "Cc1ccc(Nc2c(-c3ccc(N(C)C)cc3)nc3nc[nH]n23)cc1", "Potency": "inactive"},
      {"smiles": "CN(C(=O)CSc1nncc2ccccc12)C1CCCCC1", "Potency": "inactive"},
      {"smiles": "CC(=O)OC(C)C[N+](C)(C)C", "note": "(stereo not drawn)", "Potency": "0.461 µM (active)"},
      {"smiles": "CSc1ccc(CCNC(=O)c2cnn(-c3ccccc3)c2-n2cccc2)cc1", "Potency": "inactive"},
      {"smiles": "COc1ccc(-c2ccc3c(c2)C2CC3CCN2CCC#N)cc1", "note": "(stereo not drawn)", "Potency": "inactive"},
      {"smiles": "COc1ccccc1-c1noc(CSc2nnc(-c3ccccc3)n2-c2ccc(C)c(C)c2)n1", "Potency": "inactive"},
      {"smiles": "O=C(C(c1ccccc1)c1ccccc1)N1CCN(CC(O)COc2ccccc2)CC1", "note": "(stereo not drawn)", "Potency": "inactive"},
      {"smiles": "O=C(OCCOc1ccccc1Cl)c1cc(S(=O)(=O)N2CCCCC2)ccc1N1CCOCC1", "Potency": "6.51 µM (active)"},
      {"smiles": "Cc1cc(Br)ccc1NC(=O)c1cnc(N2CCN(c3ccccn3)CC2)c2ccccc12", "Potency": "11.6 µM (active)"},
      {"smiles": "CC(C)c1ccc(NC(=O)Cn2c3ncccc3c(=O)n2-c2ccccc2)cc1", "Potency": "inactive"},
      {"smiles": "Cc1ccc(S(=O)(=O)N2CCN(C(=O)COC(=O)/C=C/c3cccc(Cl)c3)CC2)c(C)c1", "Potency": "inactive"},
      {"smiles": "O=C(NNC(=O)c1ccccc1O)c1ccccc1O", "Potency": "inactive"},
      {"smiles": "O=S(=O)(c1ccccc1)c1nc(-c2ccccc2F)oc1NCc1cccnc1", "Potency": "inactive"},
      {"smiles": "Cc1ccc(SCC(=O)Nc2ccc3oc(-c4ccccc4C)nc3c2)cc1", "Potency": "inactive"},
      {"smiles": "COc1ccc(C(CNC(=O)c2ccc(S(=O)(=O)Nc3ccccc3C)cc2)N2CCOCC2)cc1", "note": "(stereo not drawn)", "Potency": "inactive"},
      {"smiles": "CCN(CCCNC(=O)CSc1cc(=O)n(C)c2cc(Cl)ccc12)c1cccc(C)c1", "Potency": "inactive"},
      {"smiles": "O=C(N/N=C/c1ccoc1)c1ccc(Cl)cc1Cl", "Potency": "inactive"},
      {"smiles": "Nn1c(SCC(=O)NC2CCCc3ccccc32)nnc1C1CC1", "note": "(stereo not drawn)", "Potency": "inactive"},
      {"smiles": "CCCCNS(=O)(=O)c1ccc2nc(SCC(=O)Nc3cc(C)cc(C)c3)[nH]c2c1", "Potency": "13 µM (active)"},
      {"smiles": "O=C(NCCCc1ccccc1)c1ccc2c(c1)sc1nc(-c3ccc(F)cc3)cn12", "Potency": "inactive"},
      {"smiles": "COc1ccc(Cn2c(=O)sc3ccccc32)cc1OC", "Potency": "25.9 µM (active)"},
      {"smiles": "N#Cc1cc([N+](=O)[O-])ccc1Oc1cccc(/C=N/NC(=O)c2ccc(Cl)cc2)c1", "Potency": "5.8 µM (active)"},
      {"smiles": "COCc1cc(=O)n2[nH]c(C)c(-c3ccccc3)c2n1", "Potency": "inactive"},
      {"smiles": "COC(=O)c1ccc(C2CC(=O)Nc3cc(OC)c(OC)cc32)cc1", "note": "(stereo not drawn)", "Potency": "inactive"},
      {"smiles": "Cc1onc(-c2c(Cl)cccc2Cl)c1C(=O)NNC(=O)c1c(-c2c(Cl)cccc2Cl)noc1C", "Potency": "inactive"},
      {"smiles": "Cc1ccc(NC(=O)COc2ccc(/C=N\\NC(=O)c3cccnc3)cc2)cc1C", "Potency": "inactive"},
      {"smiles": "COc1ccc(C(CNC(=O)c2cccc(S(=O)(=O)Nc3ccc(Br)cc3)c2)N(C)C)cc1", "note": "(stereo not drawn)", "Potency": "inactive"},
      {"smiles": "O=C(c1cncc(Br)c1)N1CCN(c2ccc([N+](=O)[O-])cc2)CC1", "Potency": "inactive"}
    ]}
  ]
}
